Data from PubChem BioAssay (EPA / NIEHS).
Values joined by “and” are separate entries in the source; they are usually repeats but may differ in a detail not shown here. Equal values may be shown once. Some compounds were tested as several samples or in several runs, with calls that do not always agree. Active and inactive are the calls of the source. Rule for the calls: active = hit-call score of the fitted dose curve at least 0.9, where 1 is the maximum; inactive = score below 0.9.

Tests used:
[1] = ATG_E_Box_CIS: Attagene CIS-FACTORIAL HepG2 Assay for human Enhancer Box (E-box) (AID 2282936); conditions: HepG2 E-box cis-reporter transcription, actives raise or lower the signal
Summary of the method: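 Cells: HepG2 (human liver), transient MRTU transfection. Exposure 24 h. RNA → oligo(dT) RT → PCR → 6-FAM label → HpaI → CE. Activity fitted both directions relative to DMSO.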

[2] = ATG_M_61_CIS: Attagene CIS-FACTORIAL HepG2 Assay for M61 Transcription Factor (Internal Marker) (AID 2282937); conditions: HepG2 Attagene CIS-FACTORIAL M61 internal marker reporter; actives raise or lower the signal
Summary of the method: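 HepG2 cells transiently transfected with multiplexed cis-promoter reporter units reporting endogenous transcription factor activity, measured 24 h after dosing. Reporter mRNA quantified by RT-PCR and capillary electrophoresis; bidirectional fit against DMSO baseline.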

[3] = ATG_EGR_CIS: Attagene CIS-FACTORIAL HepG2 Assay for human Early Growth Response 1 (EGR1) (AID 2282938); conditions: HepG2 Attagene CIS-FACTORIAL EGR reporter mRNA; actives raise or lower the signal
Summary of the method: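 HepG2 cells transiently transfected with cis-element-driven multiplexed reporter units, dosed for 24 h. EGR1-element reporter mRNA quantified by RT-PCR, 6-FAM labelling, HpaI digestion and capillary electrophoresis; bidirectional fit versus DMSO.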

[4] = ATG_M_19_CIS: Attagene CIS-FACTORIAL HepG2 Assay for M19 Transcription Factor (Internal Marker) (AID 2282939); conditions: HepG2 Attagene CIS-FACTORIAL M19 internal marker reporter; actives raise or lower the signal
Summary of the method: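 Internal marker readout, fitted in both directions against DMSO, from HepG2 cells carrying transfected cis-element reporter constructs; RT-PCR and capillary electrophoresis of reporter mRNA after 24 h exposure.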

[5] = ATG_ERE_CIS: Attagene CIS-FACTORIAL HepG2 Assay for Estrogen Response Element (ERE) (AID 2282940); conditions: HepG2 ERE cis-reporter, Attagene RNA transcript; actives raise or lower the signal
Summary of the method: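 After 24 h compound treatment, RNA from transfected HepG2 cells was reverse-transcribed, reporter cDNA PCR-amplified, FAM-labelled, HpaI-cut and resolved by capillary electrophoresis. ERE-driven cis reporter transcripts reflect endogenous factors; gain or loss scored against DMSO.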

[6] = ATG_Ets_CIS: Attagene CIS-FACTORIAL HepG2 Assay for human Erythroblast Transformation Specific (ETS) (AID 2282941); conditions: HepG2 ETS cis-reporter transcription, actives raise or lower the signal
Summary of the method: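 HepG2 cells transfected with multiple cis-regulated reporter units measuring endogenous ETS-driven transcription, 24 h after dosing. Reporter mRNA quantified by RT-PCR with capillary electrophoresis; bidirectional fit relative to DMSO.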

[7] = target: Hepatocyte nuclear factor 3-beta (Homo sapiens) (UniProt Q9Y261); test: ATG_FoxA2_CIS: Attagene CIS-FACTORIAL HepG2 Assay for human Forkhead box A2 (FOXA2) (AID 2282942); conditions: HepG2 cis-reporter transcription factor activity, 24 h; actives raise or lower the signal
Summary of the method: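 HepG2 transiently transfected with a multiplexed cis-promoter reporter library read endogenous FOXA2 activity. After 24 h compound exposure, reporter mRNA was quantified by RT-PCR, HpaI digestion and capillary electrophoresis. Bidirectional fit against DMSO.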

[8] = ATG_FoxO_CIS: Attagene CIS-FACTORIAL HepG2 Assay for human Forkhead box O (FoxO) (AID 2282943); conditions: HepG2 Attagene cis-reporter, FoxO element, mRNA; actives raise or lower the signal
Summary of the method: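 Human hepatoma HepG2 cells carry transiently introduced reporter transcription units controlled by cis promoter elements. Chemical treatment lasted 24 h, and mRNA signal was compared with DMSO.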

[9] = ATG_GATA_CIS: Attagene CIS-FACTORIAL HepG2 Assay for human GATA Binding Protein (AID 2282944); conditions: HepG2 GATA cis-element reporter, Attagene multiplex mRNA; actives raise or lower the signal
Summary of the method: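 Reporter transcripts from a GATA cis-regulated unit, among multiplexed reporters in transfected HepG2 cells, were measured by RT-PCR with capillary electrophoresis after 24 h dosing. Induction or loss scored relative to DMSO.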

[10] = ATG_GLI_CIS: Attagene CIS-FACTORIAL HepG2 Assay for human Zinc Finger Protein GLI1 (AID 2282945); conditions: HepG2, Attagene cis-factorial reporter mRNA, GLI element; actives raise or lower the signal
Summary of the method: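 Bidirectional curve fits relative to DMSO, using reporter mRNA levels from RT-PCR plus capillary electrophoresis. Cells were HepG2 transiently carrying cis-regulated reporter constructs, harvested 24 h after dosing.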

[11] = ATG_GRE_CIS: Attagene CIS-FACTORIAL HepG2 Assay for human Glucocorticoid Response Elements (GRE) (AID 2282947); conditions: HepG2 GRE cis-reporter, Attagene multiplex mRNA; actives raise or lower the signal
Summary of the method: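 Transient MRTU transfection of human HepG2 liver cells; cis-regulated reporters report endogenous factors. 24 h dosing → RNA isolation → RT-PCR → 6-FAM primer extension → HpaI cut → CE fragment analysis. Bidirectional fit, DMSO negative control.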

[12] = ATG_ISRE_CIS: Attagene CIS-FACTORIAL HepG2 Assay for human Interferon Regulatory Factor 1 (IRF1) binding to an Interferon-Stimulated Response Element (ISRE) (AID 2282948); conditions: HepG2 ISRE cis-reporter (Attagene), mRNA transcription readout; actives raise or lower the signal
Summary of the method: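 Transiently transfected HepG2 cells carrying cis-element reporter units, dosed 24 hours. Reporter mRNA quantified by RT-PCR, fluorescent primer extension, HpaI digestion and capillary electrophoresis. Bidirectional fitting relative to DMSO.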

[13] = ATG_M_32_CIS: Attagene CIS-FACTORIAL HepG2 Assay for M32 Transcription Factor (Internal Marker) (AID 2282949); conditions: HepG2 Attagene cis-factorial M32 reporter, mRNA; actives raise or lower the signal;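 note: background control marker of the multiplexed CIS panel rather than a real target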
Summary of the method: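 HepG2 cells transiently transfected with multiplexed cis-regulated reporter units, dosed 24 h. Reporter mRNA quantified by RT-PCR, 6-FAM labelling, HpaI digestion and capillary electrophoresis; bidirectional fit vs DMSO.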

[14] = ATG_M_06_CIS: Attagene CIS-FACTORIAL HepG2 Assay for M06 Transcription Factor (Internal Marker) (AID 2282950); conditions: HepG2 Attagene CIS-FACTORIAL M06 internal marker reporter; actives raise or lower the signal
Summary of the method: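 Serves as a background control readout. Transfected HepG2 exposed to compounds for 24 h, then reporter transcripts quantified by fluorescent RT-PCR and capillary electrophoresis. Both directions fitted against DMSO baseline.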

[15] = target: Hypoxia-inducible factor 1-alpha (Homo sapiens) (UniProt Q16665); test: ATG_HIF1a_CIS: Attagene CIS-FACTORIAL HepG2 Assay for human Hypoxia Inducible Factor 1 (HIF1A) (AID 2282951); conditions: HepG2 Attagene cis-factorial HIF1a reporter transcription; actives raise or lower the signal
Summary of the method: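 HepG2 cells transiently transfected with multiple cis-regulated reporter transcription units measure endogenous transcription factor activity. After 24 h exposure, reporter mRNA is quantified by RT-PCR with 6-FAM labelling, HpaI digestion and capillary electrophoresis. Bidirectional fitting against DMSO.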

[16] = target: Hepatocyte nuclear factor 6 (Homo sapiens) (UniProt Q9UBC0); test: ATG_HNF6_CIS: Attagene CIS-FACTORIAL HepG2 Assay for human Hepatocyte Nuclear Factor 6 (HNF6) (AID 2282952); conditions: HepG2 Attagene cis-factorial HNF6 reporter transcription; actives raise or lower the signal
Summary of the method: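 Multiplexed mRNA reporter assay in transfected HepG2; 24 h dosing; RT-PCR plus capillary electrophoresis fluorescence; DMSO-referenced bidirectional curve fitting.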

[17] = target: Heat shock factor protein 1 (Homo sapiens) (UniProt Q00613); test: ATG_HSE_CIS: Attagene CIS-FACTORIAL HepG2 Assay for human Heat Shock Transcription Factor 1 (HSE) (AID 2282953); conditions: HepG2 HSE cis-reporter, Attagene RNA transcription; actives raise or lower the signal
Summary of the method: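 Endogenous transcription factor activity in transiently transfected HepG2, read as reporter mRNA by RT-PCR with fluorescent capillary electrophoresis after 24 h. Gain or loss of signal fitted versus DMSO baseline.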

[18] = ATG_MRE_CIS: Attagene CIS-FACTORIAL HepG2 Assay for human Metal Responsive Element (MRE) (AID 2282954); conditions: HepG2 MRE cis-reporter transcription, Attagene multiplex; actives raise or lower the signal
Summary of the method: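 Transient MRTU transfection of HepG2 (FuGene 6); 24 h dosing; total RNA → oligo(dT) RT, PCR, 6-FAM primer extension, HpaI cut, CE. Bidirectional fit vs DMSO.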

[19] = target: Paired box protein Pax-6 (Homo sapiens) (UniProt P26367); test: ATG_Pax6_CIS: Attagene CIS-FACTORIAL HepG2 Assay for human Paired Box 6 (PAX6) (AID 2282956); conditions: HepG2 CIS-FACTORIAL PAX6 reporter transcription, RNA readout; actives raise or lower the signal
Summary of the method: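 HepG2 cells transiently transfected with cis-promoter-driven multiplexed reporter units sensing endogenous transcription factor activity; 24 h chemical exposure. Reporter mRNA quantified by RT-PCR, 6-FAM labelling, HpaI digestion and capillary electrophoresis; bidirectional fit versus DMSO baseline.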

[20] = ATG_PBREM_CIS: Attagene CIS-FACTORIAL HepG2 Assay for human Phenobarbital-responsive Enhancer Module (PBREM) (AID 2282955); conditions: HepG2 PBREM cis-reporter, Attagene multiplexed transcription; actives raise or lower the signal
Summary of the method: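 HepG2 cells transiently transfected with multiple cis-regulated reporter units measure endogenous transcription factor activity; 24 h compound exposure. Reporter mRNA quantified by RT-PCR, fluorescent labelling, HpaI digestion and capillary electrophoresis; bidirectional fit versus DMSO.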

Measured: AC50

Hepatocyte nuclear factor 3-beta (Homo sapiens), sequence (Q9Y261 whole entry, looked up): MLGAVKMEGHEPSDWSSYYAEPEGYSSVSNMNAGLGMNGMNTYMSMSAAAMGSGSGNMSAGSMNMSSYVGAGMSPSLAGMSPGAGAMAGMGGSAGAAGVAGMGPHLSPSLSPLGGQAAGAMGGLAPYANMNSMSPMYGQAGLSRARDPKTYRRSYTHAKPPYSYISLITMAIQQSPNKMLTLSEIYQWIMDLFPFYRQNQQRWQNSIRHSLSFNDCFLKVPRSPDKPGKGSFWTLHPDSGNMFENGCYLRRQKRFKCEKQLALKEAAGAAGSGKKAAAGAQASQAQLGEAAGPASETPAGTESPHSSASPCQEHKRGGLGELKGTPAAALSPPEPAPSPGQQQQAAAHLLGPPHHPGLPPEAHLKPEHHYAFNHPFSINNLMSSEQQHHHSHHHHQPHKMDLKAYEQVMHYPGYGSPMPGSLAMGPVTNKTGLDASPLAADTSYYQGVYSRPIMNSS
Paired box protein Pax-6 (Homo sapiens), sequence (P26367 whole entry, looked up): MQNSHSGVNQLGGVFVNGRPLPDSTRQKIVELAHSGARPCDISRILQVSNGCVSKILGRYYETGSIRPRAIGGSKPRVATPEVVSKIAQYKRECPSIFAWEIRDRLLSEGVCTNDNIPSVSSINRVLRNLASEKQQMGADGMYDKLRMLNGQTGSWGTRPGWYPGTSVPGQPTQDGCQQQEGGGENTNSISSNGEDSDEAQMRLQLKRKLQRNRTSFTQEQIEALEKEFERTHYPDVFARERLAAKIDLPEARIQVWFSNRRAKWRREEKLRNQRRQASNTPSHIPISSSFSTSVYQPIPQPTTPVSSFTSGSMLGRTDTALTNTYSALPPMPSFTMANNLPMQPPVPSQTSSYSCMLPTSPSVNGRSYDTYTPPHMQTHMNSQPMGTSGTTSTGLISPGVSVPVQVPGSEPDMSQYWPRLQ
Heat shock factor protein 1 (Homo sapiens), sequence (Q00613 whole entry, looked up): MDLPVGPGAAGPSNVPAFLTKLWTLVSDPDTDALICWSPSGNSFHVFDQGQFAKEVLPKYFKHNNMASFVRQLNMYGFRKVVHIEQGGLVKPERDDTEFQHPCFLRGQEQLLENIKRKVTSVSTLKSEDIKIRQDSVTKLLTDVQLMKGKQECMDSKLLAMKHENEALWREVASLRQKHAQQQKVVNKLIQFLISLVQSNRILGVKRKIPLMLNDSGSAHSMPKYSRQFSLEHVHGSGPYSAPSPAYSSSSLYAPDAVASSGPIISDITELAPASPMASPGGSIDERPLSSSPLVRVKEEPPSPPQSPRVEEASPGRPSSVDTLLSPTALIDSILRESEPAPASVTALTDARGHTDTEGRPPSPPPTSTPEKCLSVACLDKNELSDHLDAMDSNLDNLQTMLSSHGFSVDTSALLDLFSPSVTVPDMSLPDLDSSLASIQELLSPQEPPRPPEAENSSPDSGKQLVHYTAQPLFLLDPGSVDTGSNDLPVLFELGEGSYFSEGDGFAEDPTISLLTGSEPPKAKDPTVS
Hypoxia-inducible factor 1-alpha (Homo sapiens), sequence (Q16665 whole entry, looked up): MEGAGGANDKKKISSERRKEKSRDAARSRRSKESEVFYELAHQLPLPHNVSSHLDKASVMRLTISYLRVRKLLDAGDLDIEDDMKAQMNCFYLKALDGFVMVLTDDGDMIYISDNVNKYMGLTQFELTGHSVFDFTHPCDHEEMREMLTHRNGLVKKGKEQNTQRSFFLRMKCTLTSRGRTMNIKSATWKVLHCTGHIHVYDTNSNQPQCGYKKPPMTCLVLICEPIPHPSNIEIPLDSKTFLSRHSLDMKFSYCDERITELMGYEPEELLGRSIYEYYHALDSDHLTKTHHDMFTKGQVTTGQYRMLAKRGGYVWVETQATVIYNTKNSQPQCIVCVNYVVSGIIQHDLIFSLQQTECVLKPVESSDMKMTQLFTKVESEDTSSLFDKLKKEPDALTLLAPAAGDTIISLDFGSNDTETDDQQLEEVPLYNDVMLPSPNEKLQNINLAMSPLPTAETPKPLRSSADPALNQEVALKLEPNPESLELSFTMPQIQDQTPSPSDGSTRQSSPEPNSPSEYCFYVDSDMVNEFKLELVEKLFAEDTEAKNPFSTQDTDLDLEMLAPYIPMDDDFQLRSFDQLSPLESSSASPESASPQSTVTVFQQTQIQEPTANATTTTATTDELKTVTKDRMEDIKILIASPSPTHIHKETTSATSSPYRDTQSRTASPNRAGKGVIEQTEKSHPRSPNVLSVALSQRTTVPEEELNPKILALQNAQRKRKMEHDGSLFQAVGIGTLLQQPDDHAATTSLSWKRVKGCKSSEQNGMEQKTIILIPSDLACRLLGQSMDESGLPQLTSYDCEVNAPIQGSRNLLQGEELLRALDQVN
Hepatocyte nuclear factor 6 (Homo sapiens), sequence (Q9UBC0 whole entry, looked up): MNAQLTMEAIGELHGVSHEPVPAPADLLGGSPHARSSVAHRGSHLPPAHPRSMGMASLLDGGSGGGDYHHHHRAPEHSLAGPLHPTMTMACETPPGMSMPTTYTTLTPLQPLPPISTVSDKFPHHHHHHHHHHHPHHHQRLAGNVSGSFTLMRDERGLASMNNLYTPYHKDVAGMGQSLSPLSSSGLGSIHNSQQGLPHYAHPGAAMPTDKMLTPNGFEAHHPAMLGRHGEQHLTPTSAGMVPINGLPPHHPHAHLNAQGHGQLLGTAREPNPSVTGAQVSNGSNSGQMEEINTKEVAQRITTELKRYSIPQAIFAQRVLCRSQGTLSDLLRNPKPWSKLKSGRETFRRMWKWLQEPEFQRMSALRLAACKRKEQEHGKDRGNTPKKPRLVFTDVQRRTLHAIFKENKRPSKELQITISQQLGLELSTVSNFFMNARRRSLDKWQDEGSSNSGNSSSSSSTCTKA

COS(=O)(=O)OC
active: [15] 26.9 µM
inactive: [1] | [2] | [3] | [4] | [5] | [6] | [7] | [8] | [9] | [10] | [11] | [12] | [13] | [14] | [16] | [17] | [18] | [19]

O=C(N[C@H]1CN2CCC1CC2)c1cc2ccoc2cn1
inactive: [1] | [2] | [3] | [4] | [5] | [6] | [7] | [8] | [9] | [10] | [11] | [13] | [14] | [15] | [16] | [17] | [18] | [20] | [19]
active: [12] 82.4 µM

ClC(Cl)=C(c1ccc(Cl)cc1)c1ccc(Cl)cc1
inactive: [1] | [3] | [4] | [6] | [7] | [8] | [9] | [10] | [11] | [12] | [13] | [14] | [15] | [16] | [17] | [18] | [20] | [19]
active: [1] 58.3 µM and 24.8 µM | [4] 129 µM | [5] 14 µM [middle of 4 runs] | [9] 155 µM | [10] 131 µM and 63.1 µM and 121 µM | [12] 100 µM | [15] 169 µM | [17] 174 µM | [18] 156 µM | [19] 100 µM

CCOP(=S)(OCC)SCSC(C)(C)C
active: [1] 1.86 µM | [5] 29.7 µM and 5.91 µM | [12] 63.5 µM
inactive: [1] | [3] | [4] | [6] | [7] | [8] | [9] | [10] | [12] | [13] | [14] | [15] | [16] | [17] | [18] | [20] | [19]

O=NN(c1ccccc1)c1ccccc1
active: [5] 26.1 µM
inactive: [1] | [2] | [3] | [4] | [6] | [7] | [8] | [9] | [10] | [11] | [12] | [13] | [14] | [15] | [16] | [17] | [18] | [19]
